The campaign covered roughly 5,500 compounds. About 2,000 (36%) were called active. Inconclusive results (about 18%) are left out. No stated cut-off is given here; in the data, active means normalized growth mostly below about 0.91 (no sharp cut-off); inconclusive means no clear call, values can overlap the other calls; inactive means mostly above about 0.92. Some of the results follow.
Assay: chemical genetic growth profiling, strain panel (AID 1159580);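 further: tested at 20 µM; growth read once vehicle control cultures reached saturation at 30 °C; 1 = growth at the plate median or of vehicle wells; lower values mean less growth of the strain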
Settings: S. cerevisiae deletion strains, growth OD

Measured: normalized growth

C/C(=N/NC(N)=S)c1ccc(Oc2c(Cl)cncc2Cl)cc1
inactive: locus YAR019C, strain CDC15, hits give low values 0.997 | locus YBL105C, strain PKC1, hits give low values 0.993 | locus YBR135W, strain CKS1, hits give low values 0.983 | locus YBR136W, strain MEC1, hits give low values 0.986 | locus YBR160W, strain CDC28, hits give low values 0.989 | locus YDL017W, strain CDC7, hits give low values 0.987 | locus YDL028C, strain MPS1, hits give low values 0.992 | locus YDL101C, strain DUN1, hits give low values 0.988 | locus YDL108W, strain KIN28, hits give low values 0.987 | locus YDL132W, strain cdc53, hits give low values 0.994 | locus YDL214C, strain PRR2, hits give low values 1.01 | locus YDR052C, strain DBF4, hits give low values 0.989 | locus YDR054C, strain cdc34, hits give low values 0.978 | locus YDR226W, strain ADK1, hits give low values 0.988 | locus YDR477W, strain SNF1, hits give low values 0.999 | locus YER123W, strain YCK3, hits give low values 0.989 | locus YER133W, strain GLC7, hits give low values 0.969 | locus YFL009W, strain cdc4, hits give low values 0.983 | locus YFL029C, strain CAK1, hits give low values 1 | locus YFR003C, strain YPI1, hits give low values 0.991 | locus YFR019W, strain FAB1, hits give low values 0.99 | locus YFR028C, strain CDC14, hits give low values 0.993 | locus YGR040W, strain KSS1, hits give low values 0.989 | locus YGR052W, strain FMP48, hits give low values 1.06 | locus YGR092W, strain DBF2, hits give low values 0.97 | locus YHR030C, strain SLT2, hits give low values 1.05 | locus YHR079C, strain IRE1, hits give low values 0.932 | locus YHR082C, strain KSP1, hits give low values 1.24 | locus YHR205W, strain SCH9, hits give low values 1.07 | locus YIL147C, strain SLN1, hits give low values 0.984 | locus YJL095W, strain BCK1, hits give low values 0.944 | locus YJL128C, strain PBS2, hits give low values 1.02 | locus YJL157C, strain FAR1, hits give low values 0.993 | locus YJR016C, strain ILV3, hits give low values 0.995 | locus YJR066W, strain TOR1 (second series), hits give low values 0.953 | locus YJR066W, strain TOR1, hits give low values 1.2 | locus YKL048C, strain ELM1, hits give low values 1.03 | locus YKL067W, strain YNK1, hits give low values 1.02 | locus YKL101W, strain HSL1, hits give low values 1.03 | locus YKL193C, strain SDS22, hits give low values 0.991 | locus YKL203C, strain TOR2, hits give low values 1.06 | locus YLR113W, strain HOG1, hits give low values 1.01 | locus YLR133W, strain CKI1, hits give low values 1.01 | locus YLR403W, strain SFP1, hits give low values 0.97 | locus YML070W, strain DAK1, hits give low values 1.01 | locus YMR001C, strain CDC5, hits give low values 0.989 | locus YMR205C, strain PFK2 (second series), hits give low values 1.03 | locus YMR277W, strain FCP1, hits give low values 0.997 | locus YNL006W, strain LST8, hits give low values 0.993 | locus YNL020C, strain ARK1, hits give low values 1.01 | locus YNL161W, strain CBK1, hits give low values 1 | locus YNL183C, strain NPR1, hits give low values 0.996 | locus YNL207W, strain RIO2, hits give low values 0.995 | locus YNL222W, strain SSU72, hits give low values 0.998 | locus YNL307C, strain MCK1 (second series), hits give low values 1 | locus YOL078W, strain AVO1, hits give low values 0.998 | locus YOL136C, strain PFK27, hits give low values 1.02 | locus YOR061W, strain CKA2, hits give low values 0.994 | locus YOR119C, strain RIO1, hits give low values 1.02 | locus YOR231W, strain MKK1, hits give low values 0.973 | locus YOR329C, strain SCD5, hits give low values 0.991 | locus YPL031C, strain PHO85, hits give low values 0.983 | locus YPL153C, strain RAD53, hits give low values 0.953 | locus YPL204W, strain HRR25, hits give low values 0.972 | locus YPL209C, strain IPL1, hits give low values 0.998 | locus YPL256C, strain CLN2, hits give low values 0.99 | locus YPR025C, strain CCL1, hits give low values 0.988 | locus YPR106W, strain ISR1, hits give low values 1 | locus YPR111W, strain DBF20, hits give low values 1.02 | strain NNK1, hits give low values 1.03 | strain TSCII, hits give low values 0.994

— PubChem BioAssay AID1159580 (chemical genetic matrix, 2015)
